Source: the supplement of paper PMC11219838
A number with no mark means an inactive call.

Experiments:
Conditions in all cases: 60 µM; 5 days; temperature: 20 °C
Meloidogyne hapla J2 = assay: proportion of mobile M. hapla J2 relative to DMSO control (fraction of DMSO control); higher = more viable, less nematicidal, active = 0.7 or less
Method in brief: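 About 25 M. hapla J2 were added per 96-well well in distilled water, and compound was pinned to 60 µM final (0.6% v/v DMSO). Sealed plates were shaken at 200 rpm for 5 days at 20 °C, then 2 µL 1 M NaOH was added before microscopic mobility scoring. Mobility was divided by the mean of eight DMSO wells on the same plate, and two biological replicates were averaged.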

[1] = system: Caenorhabditis elegans dauer (daf-2(e1370)); assay: proportion of mobile C. elegans dauer larvae relative to DMSO control (fraction of DMSO control); higher = more viable, less nematicidal, active = 0.63 or less; extreme values may be limits of the assay
Method in brief: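 Synchronized C. elegans larvae were kept for 48 h at 25 °C on MYOB plates seeded with E. coli OP50 to induce dauer formation, and roughly 20 dauers were transferred into each well of a 96-well plate containing liquid NGM. Compound was pinned in to a final concentration of 60 µM with 0.6% v/v DMSO, and the sealed plates were shaken at 200 rpm for 5 days at 20 °C. The fraction of mobile worms was scored under a dissection microscope against DMSO-only wells and averaged across two biological replicates.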

Ditylenchus dipsaci = assay: proportion of mobile D. dipsaci (mixed stage) relative to DMSO control (fraction of DMSO control); higher = more viable, less nematicidal, active = 0.86 or less; extreme values may be limits of the assay
Method in brief: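 D. dipsaci were grown on pea plants in Gamborg B-5 agar and extracted through a filter funnel into water, and about 20 worms were added per 96-well well in distilled water. Compound was pinned to 60 µM final (0.6% v/v DMSO), and sealed plates were shaken at 200 rpm for 5 days at 20 °C. After 2 µL 1 M NaOH was added, mobile worms were scored microscopically. Mobility was expressed relative to DMSO controls and averaged over two biological replicates.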

| SMILES | proportion of mobile M. hapla J2 (Meloidogyne hapla J2) | proportion of mobile C. elegans dauer larvae [1] | proportion of mobile D. dipsaci (Ditylenchus dipsaci) |
| --- | --- | --- | --- |
| O=C(Nc1ccc(-c2noc(-c3ccccn3)n2)cc1)c1cccc(Cl)c1 | 0.87 | 1 | 1 |
| Cc1ccc(OC(C)c2nc(-c3ccncc3)no2)cc1C (centres undefined) | 0.995 | 1 | 1 |
| Clc1ccc(OCc2nc(-c3ccccc3)no2)c(Cl)c1 | 0.796 | 1 | 1 |
| COc1ccccc1OCc1nc(-c2ccc(Br)cc2)no1 | 1.04 | 1 | 1 |
| Cc1ccc(-c2nnc(SCC(=O)Nc3cc(C)ccc3C)o2)cc1 | 0.982 | 1 | 1 |
| CCCOc1ccc(-c2ccc(-c3nc(-c4ccccn4)no3)cc2)cc1 | 0.969 | 1 | 1 |
| Fc1cccc(-c2nc(-c3ccccc3)no2)c1 | 0.867 | 1 | 1 |
| Brc1ccc(-c2noc(-c3ccc4c(c3)OCO4)n2)cc1 | 1.03 | 1 | 1 |
| CCNC(=O)c1ccccc1-c1nc(-c2ccc(F)cc2)no1 | 0.998 | 1 | 1 |
| Cc1ccccc1OCc1nc(-c2ccc(NC(=O)c3ccc(Br)o3)cc2)no1 | 0.726 | 1 | 1 |
| COc1ccccc1NC(=O)CSc1nnc(-c2cccc3ccccc23)o1 | 0.811 | 1 | 1 |
| Cc1ccc(OCc2nc(-c3ccccc3)no2)c(Br)c1 | 1.01 | 1 | 1 |
| Cc1cc(OC(C)c2nc(-c3ccccn3)no2)ccc1Cl (centres undefined) | 1.03 | 1 | 1 |
| CCOC(=O)c1c(NC(=O)CSc2nnc(-c3ccc(Cl)cc3)o2)sc(C)c1C | 1.09 | 1 | 1 |
| COc1ccc(-c2noc(-c3ccccc3Cl)n2)cc1 | 0.885 | 1 | 1 |
| Cc1ccc(C)c(-c2nc(-c3ccncc3)no2)c1 | 1.09 | 0.385 (active) | 1 |
| CCOc1ccccc1NC(=O)CSc1nnc(-c2ccco2)o1 | 1.01 | 1 | 1 |
| c1ccc(COc2cccc(-c3nc(-c4ccccn4)no3)c2)cc1 | 1.03 | 1 | 1 |
| Cc1ccc(-c2nc(-c3ccccn3)no2)cc1C | 1.03 | 1 | 1 |
| O=C(CSc1nnc(-c2ccc(Cl)cc2Cl)o1)N1CCCCC1 | 0.934 | 1 | 1 |
| Clc1ccc(OCc2ccccc2)c(-c2nc(-c3cccnc3)no2)c1 | 1.01 | 1 | 0.917 |
| O=C(CSc1nnc(-c2ccccc2Cl)o1)Nc1nccs1 | 0.992 | 1 | 1 |
| COc1ccc(-c2nnc(SCc3ccccc3)o2)cc1 | 0.96 | 1 | 1 |
| Cc1ccc(Cl)cc1NC(=O)CSc1nnc(-c2ccncc2)o1 | 0.913 | 1 | 1 |
| Cc1ccc(-c2noc(-c3cc(C)cc(C)c3)n2)cc1 | 0.719 | 1 | 1 |

| SMILES | proportion of mobile M. hapla J2 (Meloidogyne hapla J2) | proportion of mobile C. elegans dauer larvae [1] | proportion of mobile D. dipsaci (Ditylenchus dipsaci) |
| --- | --- | --- | --- |
| CCCc1nnc(CSc2nnc(-c3ccc(Cl)cc3)o2)o1 | 0.983 | 1 | 0.812 (active) |
| Cc1cc(Br)ccc1OCc1nc(-c2ccccn2)no1 | 0.973 | 1 | 1 |
| CC(C)Oc1cccc(-c2nc(-c3ccccn3)no2)c1 | 1.01 | 0.667 | 1 |
| CCOc1cc(-c2noc(-c3ccncc3)n2)ccc1OC | 0.745 | 1 | 1 |
| CCCc1nnc(SCc2nnc(-c3ccccc3)o2)o1 | 1.03 | 1 | 1 |
| COc1cccc(-c2noc(COc3cccc(C)c3C)n2)c1 | 1.04 | 1 | 1 |
| Cc1ccc(-c2nc(-c3cccnc3)no2)c(C)c1 | 1.1 | 0.0769 (active) | 1 |
| Cc1ccc(-c2noc(COc3cc(C)cc(C)c3)n2)cc1 | 1.02 | 1 | 1 |
| Cc1cc(C)cc(OCc2nc(-c3cc(C)nc4ccccc34)no2)c1 | 1.02 | 1 | 1 |
| Brc1ccc(-c2noc(-c3cccs3)n2)o1 | 0.7 (active) | 0.5 (active) | 1 |
| Ic1ccc(-c2nc(-c3cccnc3)no2)cc1 | 1.02 | 1 | 1 |
| COc1ccc(C(=O)CSc2nnc(-c3ccccc3)o2)cc1 | 0.987 | 1 | 1 |
| Cc1ccc(-c2noc(COc3ccc(Cl)cc3)n2)cc1 | 1.02 | 1 | 1 |
| Cc1ccc(-c2nnc(SCc3c(C)cc(C)cc3C)o2)cc1 | 0.926 | 1 | 1 |
| c1cncc(-c2noc(-c3cccc4ccccc34)n2)c1 | 1.04 | 1 | 1 |
| Cc1cc(OCc2nc(-c3ccccn3)no2)ccc1Cl | 0.834 | 1 | 1 |
| COc1ccc(-c2nnc(SCC(=O)Nc3ccc(Cl)cc3C)o2)cc1 | 0.709 | 1 | 1 |
| O=C(CSc1nnc(-c2ccccc2)o1)NC1CC2CCC1C2 (centres undefined) | 0.795 | 1 | 1 |
| O=C(CSc1nnc(-c2ccc(Cl)cc2)o1)NC1CCCCC1 | 0.918 | 1 | 1 |
| COc1cccc(-c2noc(COc3cccc(C)c3)n2)c1 | 0.995 | 1 | 1 |
| COc1ccc(C(=O)Nc2ccc(-c3nnc(SCc4ccccc4)o3)cc2)cc1 | 1.07 | 1 | 1 |
| O=C(CSc1nnc(-c2cccc3ccccc23)o1)Nc1cccc(F)c1 | 0.999 | 1 | 1 |
| Brc1cccc(-c2noc(-c3ccc4c(c3)OCO4)n2)c1 | 1.03 | 1 | 1 |
| COc1ccc(-c2noc(-c3ccccc3C)n2)cc1 | 0.898 | 0.533 (active) | 1 |
| CCSc1nnc(-c2ccc(Cl)cc2Cl)o1 | 0.607 (active) | 0 (active) | 0.739 (active) |

| SMILES | proportion of mobile M. hapla J2 (Meloidogyne hapla J2) | proportion of mobile C. elegans dauer larvae [1] | proportion of mobile D. dipsaci (Ditylenchus dipsaci) |
| --- | --- | --- | --- |
| Cn1c(SCc2nnc(-c3ccccc3)o2)nnc1-c1ccco1 | 0.827 | 1 | 1 |
| Cc1ccc(-c2noc(COc3cccc(C)c3)n2)cc1 | 0.972 | 1 | 1 |
| COc1ccc(CC(=O)Nc2ccc(-c3noc(COc4cccc(C)c4C)n3)cc2)cc1 | 0.88 | 1 | 1 |
| COc1ccc(-c2noc(-c3cccc(C)c3)n2)cc1 | 1.08 | 0.889 | 1 |
| CC(C)(C)c1ccc(-c2nnc(SCc3cccc(C#N)c3)o2)cc1 | 1.05 | 1 | 1 |
| O=C(Nc1ccccc1-c1nc(-c2ccncc2)no1)c1ccccc1Cl | 0.979 | 1 | 1 |
| O=C(CSc1nnc(-c2ccccc2Cl)o1)Nc1ccc(Br)cn1 | 0.851 | 1 | 1 |
| Cc1ccc(-c2noc(COc3cc(C)ccc3C)n2)cc1 | 0.994 | 1 | 1 |
| COc1ccc(-c2noc(-c3ccc(Cl)cc3Cl)n2)cc1 | 1.04 | 1 | 1 |
| Cc1ccc(-c2nc(-c3ccccc3Cl)no2)cc1 | 0.998 | 1 | 1 |
| CC(=O)c1c(C)cc(C)c(CSc2nnc(-c3ccco3)o2)c1C | 0.906 | 1 | 1 |
| COc1ccccc1-c1nnc(SCC(=O)Nc2ccccc2Cl)o1 | 0.973 | 1 | 1 |
| c1coc(-c2nc(-c3cccs3)no2)c1 | 1.01 | 1 | 1 |
| Cc1ccccc1OCc1nc(-c2cccc(C(F)(F)F)c2)no1 | 0.946 | 1 | 1 |
| Cc1ccccc1-c1nc(-c2ccccc2Cl)no1 | 0.985 | 1 | 1 |
| CCCc1ccc(-c2nc(-c3ccc(F)cc3)no2)cc1 | 1.01 | 0.714 | 1 |
| Cc1nc(CSc2nnc(-c3ccc(Cl)cc3)o2)cs1 | 0.947 | 1 | 1 |
| c1ccc(-c2nnc(SCc3cccnc3)o2)cc1 | 0.92 | 1 | 0.75 (active) |
| Cc1cc(OCc2nc(-c3ccncc3)no2)c(C)cc1Br | 0.866 | 1 | 1 |
| COc1ccc(Cl)cc1NC(=O)CSc1nnc(-c2ccco2)o1 | 0.917 | 1 | 1 |
| O=C(CSc1nnc(-c2ccccc2)o1)NC1CCCCC1 | 1.01 | 1 | 1 |
| Cc1cc(C)nc(SCc2nc(-c3ccccc3)no2)n1 | 1.05 | 1 | 1 |
| Cn1c(SCc2nc(-c3cccs3)no2)nnc1-c1ccco1 | 0.932 | 1 | 1 |
